From PubChem BioAssay (NCI)
The panel holds about 83,000 compounds, 20% with a hit somewhere; the sample as a whole holds those more often.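 Results are percent growth after 48 hours of single-concentration exposure. 100 means growth as in untreated cells, lower positive values show inhibition; negative values down to -100 show cell death.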 Activity calls are given as the source filed them. The calls were made as follows: active = growth percent below 10; inactive = the rest.

Columns and labels:
Test in all cases: NCI-60 one-dose screen, 48 h (100 = growth as untreated, 0 = no growth, -100 = all killed)
A549/ATCC NSCLC = settings: 10 µM unless noted
DU-145 prostate = settings: 10 µM unless noted
RXF 393 renal = settings: 10 µM unless noted
SF-295 CNS = settings: 10 µM unless noted
SF-539 CNS = settings: 10 µM unless noted
UACC-257 melanoma = settings: 10 µM unless noted
HCT-15 colon = settings: 10 µM
HT29 colon = settings: 10 µM unless noted
SNB-75 CNS = settings: 10 µM unless noted
SK-MEL-5 melanoma = settings: 10 µM unless noted
LOX IMVI melanoma = settings: 10 µM unless noted
SK-MEL-2 melanoma = settings: 10 µM unless noted
ACHN renal = settings: 10 µM unless noted
CAKI-1 renal = settings: 10 µM unless noted
A498 renal = settings: 10 µM unless noted
HL-60(TB) leukemia = settings: 10 µM unless noted
MOLT-4 leukemia = settings: 10 µM
OVCAR-8 ovarian = settings: 10 µM unless noted
IGROV1 ovarian = settings: 10 µM
HS 578T breast = settings: 10 µM unless noted

Measured: growth

C[C@]12CCC(=O)CC1CC[C@@H]1C2CC[C@@]2(C)C1CC[C@@H]2OC(=O)CC[Se][Se]CCC(=O)O[C@H]1CCC2[C@@H]3CCC4CC(=O)CC[C@]4(C)C3CC[C@@]21C (some centres undefined)
active: HL-60(TB) leukemia 9.16%
inactive: A549/ATCC NSCLC 101% | DU-145 prostate 110% | RXF 393 renal 81.7% | SF-295 CNS 96.7% | SF-539 CNS 103% | UACC-257 melanoma 90.6% | HCT-15 colon 97.4% | HT29 colon 83.1% | SNB-75 CNS 109% | SK-MEL-5 melanoma 93.2% | LOX IMVI melanoma 80.8% | SK-MEL-2 melanoma 98.4% | ACHN renal 100% | CAKI-1 renal 84.6% | A498 renal 84.6% | MOLT-4 leukemia 90.1% | OVCAR-8 ovarian 94.2% | IGROV1 ovarian 97.3% | HS 578T breast 52.9%

CC(C)C1c2ccc(O)cc2Oc2nc(N)c(C#N)c(N)c21 (centres undefined)
inactive: A549/ATCC NSCLC 91.4% | DU-145 prostate 115% | SF-295 CNS 107% | SF-539 CNS 93.5% | UACC-257 melanoma 105% | HCT-15 colon 107% | HT29 colon 109% | SNB-75 CNS 81.4% | SK-MEL-5 melanoma 91% | LOX IMVI melanoma 103% | SK-MEL-2 melanoma 109% | ACHN renal 92.5% | CAKI-1 renal 93.5% | A498 renal 88.4% | HL-60(TB) leukemia 102% | MOLT-4 leukemia 98.1% | OVCAR-8 ovarian 96.2% | IGROV1 ovarian 111% | HS 578T breast 91.4%

O=S(=O)(Cl)c1ccccc1 (tested in a mixture with another compound)
inactive: A549/ATCC NSCLC 102% | DU-145 prostate 109% | RXF 393 renal 99.1% | SF-539 CNS 102% | UACC-257 melanoma 97.1% | HCT-15 colon 101% | HT29 colon 101% | SNB-75 CNS 95.4% | SK-MEL-5 melanoma 99.2% | LOX IMVI melanoma 98.8% | ACHN renal 93.9% | CAKI-1 renal 109% | A498 renal 85% | MOLT-4 leukemia 93% | OVCAR-8 ovarian 108% | IGROV1 ovarian 109% | HS 578T breast 102%

O=C1NC(=O)C(Cc2ccccc2)(Cc2ccccc2)C(=O)N1
inactive: A549/ATCC NSCLC 104% | DU-145 prostate 115% | RXF 393 renal 113% | SF-295 CNS 105% | SF-539 CNS 110% | UACC-257 melanoma 108% | HCT-15 colon 108% | HT29 colon 104% | SNB-75 CNS 89.3% | SK-MEL-5 melanoma 109% | LOX IMVI melanoma 90.4% | SK-MEL-2 melanoma 104% | ACHN renal 114% | CAKI-1 renal 114% | A498 renal 104% | HL-60(TB) leukemia 89.4% | MOLT-4 leukemia 100% | OVCAR-8 ovarian 106% | IGROV1 ovarian 114% | HS 578T breast 109%

C=CCc1ccc(OC(=O)Cc2ccccc2)c(OC)c1
inactive: A549/ATCC NSCLC 104% | DU-145 prostate 111% | RXF 393 renal 110% | SF-295 CNS 95.7% | SF-539 CNS 97.8% | UACC-257 melanoma 120% | HCT-15 colon 103% | HT29 colon 115% | SNB-75 CNS 76.3% | SK-MEL-5 melanoma 102% | LOX IMVI melanoma 93.6% | SK-MEL-2 melanoma 80.6% | ACHN renal 110% | CAKI-1 renal 95.2% | A498 renal 97.4% | OVCAR-8 ovarian 109% | IGROV1 ovarian 99.8% | HS 578T breast 114%

CCC1([N+](=O)[O-])COP(=O)(NCc2cccnc2)OC1 (centres undefined)
inactive: A549/ATCC NSCLC 102% | DU-145 prostate 103% | RXF 393 renal 106% | SF-295 CNS 104% | SF-539 CNS 106% | UACC-257 melanoma 113% | HCT-15 colon 104% | HT29 colon 116% | SNB-75 CNS 104% | SK-MEL-5 melanoma 107% | LOX IMVI melanoma 102% | SK-MEL-2 melanoma 111% | ACHN renal 113% | CAKI-1 renal 103% | A498 renal 94.3% | HL-60(TB) leukemia 107% | MOLT-4 leukemia 111% | OVCAR-8 ovarian 108% | IGROV1 ovarian 118% | HS 578T breast 107%

N#CC1=C(N)Oc2cc3c(cc2C1c1cccs1)OCO3 (centres undefined)
active: RXF 393 renal -5.68% | SF-295 CNS 4.03% | SF-539 CNS 0.18% | HT29 colon 8.98% | SNB-75 CNS -14.9% | A498 renal 7.63% | HL-60(TB) leukemia -28.6%
inactive: A549/ATCC NSCLC 36.8% | DU-145 prostate 15.5% | UACC-257 melanoma 60.8% | HCT-15 colon 35.5% | SK-MEL-5 melanoma 16.2% | LOX IMVI melanoma 37.2% | SK-MEL-2 melanoma 21.2% | ACHN renal 57.4% | CAKI-1 renal 43.4% | MOLT-4 leukemia 29.9% | OVCAR-8 ovarian 35.1% | IGROV1 ovarian 35.3% | HS 578T breast 24.6%

ClCCN(CCCl)c1nc(Cl)c(C2CC(c3ccc(Cl)cc3)=NN2c2cc(Cl)cc(Cl)c2)s1 (centres undefined)
inactive: A549/ATCC NSCLC 97.7% | DU-145 prostate 116% | RXF 393 renal 119% | SF-295 CNS 101% | SF-539 CNS 118% | UACC-257 melanoma 94.4% | HCT-15 colon 105% | HT29 colon 94.4% | SNB-75 CNS 97.7% | SK-MEL-5 melanoma 115% | LOX IMVI melanoma 106% | SK-MEL-2 melanoma 96.3% | ACHN renal 106% | CAKI-1 renal 82.9% | A498 renal 101% | HL-60(TB) leukemia 104% | MOLT-4 leukemia 95% | OVCAR-8 ovarian 99.1% | IGROV1 ovarian 102% | HS 578T breast 89.7%
